# FLuc counter – inhibits or activates purified firefly luciferase, miR-21 counter-screen; purified FLuc, Km substrates, luminescence inhibition; Potency, µM (titrated, usually from 57.5 µM), for inactives: at the top dose activity change, negative = inhibition, hits mostly inhibitors; 360,000 compounds, 6.9% hits;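 further: plate controls were vehicle for no effect and reference inhibitor for full effect; nearly all actives have a fitted effect of over 55% in size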
# Target sequence (P08659 whole entry, looked up): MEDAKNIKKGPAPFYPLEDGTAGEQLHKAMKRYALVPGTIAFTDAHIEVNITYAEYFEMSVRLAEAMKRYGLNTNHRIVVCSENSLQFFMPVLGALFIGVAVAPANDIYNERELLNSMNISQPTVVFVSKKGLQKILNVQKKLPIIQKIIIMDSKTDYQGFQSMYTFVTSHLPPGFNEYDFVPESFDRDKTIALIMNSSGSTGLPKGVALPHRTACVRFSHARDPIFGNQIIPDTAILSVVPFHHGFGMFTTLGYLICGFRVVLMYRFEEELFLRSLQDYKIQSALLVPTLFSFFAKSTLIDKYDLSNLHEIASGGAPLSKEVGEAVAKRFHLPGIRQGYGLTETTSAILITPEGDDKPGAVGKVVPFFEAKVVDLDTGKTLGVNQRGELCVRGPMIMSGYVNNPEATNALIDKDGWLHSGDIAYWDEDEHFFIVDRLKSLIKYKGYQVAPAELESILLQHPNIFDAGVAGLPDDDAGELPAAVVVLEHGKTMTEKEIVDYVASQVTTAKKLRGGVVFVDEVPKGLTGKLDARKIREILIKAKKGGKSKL
#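 Purified P. pyralis luciferase, 10 nM final, with Km-level 10 uM D-luciferin and 10 uM ATP in 50 mM Tris acetate pH 7.5, 10 mM Mg acetate, 0.01% Tween-20, 0.05% BSA; 6-point qHTS titration about 60 µM downward; luminescence read.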
# SMN2 splice enh – SMN2 splice variant enhancement | 210,000 compounds, 2.8% hits | HEK293 SMN2-luciferase splicing reporter, luminescence, 30-36 h | Potency, µM (doses to about 46.1 µM), inactives show at the highest dose activity change, positive = activation, hits mostly activators; further: % of control where 0% means no effect; nearly all actives have a fitted effect of over 55% in size
#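 HEK293 cells carry an SMN2 minigene-luciferase reporter in which exon 7 inclusion puts luciferase in frame. Cells were seeded at 2000 cells/well, attached for 10-12 hours, then exposed to compounds for 30-36 hours at 37C before ONE-Glo luminescence.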
# ELG1 genotoxic – inducers of genotoxicity in HEK293T ELG1-luciferase cells; AID 504466; HEK293T ELG1-luciferase reporter, luminescence, 16 h; Potency, µM (titrated, usually from 46 µM), inactives show at the highest dose activity change, positive = activation, actives largely listed as activators; 330,000 compounds, 1.3% hits; further: % of control where 0% means no effect; nearly all actives have a fitted effect of over 60% in size
#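 Reporter readout depends on ELG1 protein level, which increases with genetic stress. After 16 hr compound exposure at 37 °C, luciferase activity was quantified using ONE-Glo.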
# KinaseGlo FLuc – blocks Kinase-Glo luciferase, a counter-screen artifact; Q27757; Kinase-Glo luciferase, ATP luminescence, 8 min; Potency, µM (highest dose often 38.3 µM), inactives show at the highest dose activity change, negative = inhibition, most hits filed as inhibitors; 200,000 compounds, 0.28% hits; further: on the % scale 0 is the no-effect control and ±100 the full control effect; nearly all actives have a fitted effect of over 60% in size
#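 Compound is pinned into ATP-containing buffer (10 uM ATP, imidazole pH 7.2, 7 mM MgCl2). Kinase-Glo luciferase reagent is then added. Light output is recorded following an 8-min room-temperature incubation.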
# NPC1 prom act – NPC1 promoter activation. Huh7 NPC1 promoter luciferase reporter, 24 h. 320,000 compounds, 2.4% hits. Potency, µM (titrated, usually from 9.22 µM), for inactives: at the highest dose activation, usual class: activators; further: % of control where 0% means no effect; nearly all actives have a fitted effect of over 60% in size
#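 Stable NPC1-promoter luciferase Huh7 line; cpd (DMSO) 24 h, 37 °C, 5% CO2; Amplite luciferase reagent 10 min RT; luminescence readout. qHTS format.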
# Rab9 promoter act – activates the Rab9 promoter; Huh7 Rab9 promoter-luciferase reporter, luminescence, 24 h; Potency, µM (series often up to 9.22 µM), without a hit: at the highest dose activation, negative = inhibition, actives largely listed as activators; 320,000 compounds, 2.8% hits; AID 485297; further: % of control where 0% means no effect; nearly all actives have a fitted effect of over 60% in size
#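 Rab9 promoter-driven luciferase in stably transfected Huh7 cells; 1500 cells/well rested 2 h, exposed to compound in DMSO for 24 h at 37 °C, 5% CO2. Luminescence read 10 min after adding luciferase reagent at ambient temperature.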
# Starred values were filed as active, the others as inactive; ? = inconclusive; . = not tested or not shown. The list is not random: actives were taken first. Their share in the collection is about 7.3%. The call rests on the fitted dose curve; in most records, active means well fitted curve in the direction sought with a large enough effect; inconclusive means small, poorly fitted or top-dose-only effect, or another doubt; inactive means no such curve, though single readings can be large; an effect the other way counts as inactive or inconclusive. Potency means the concentration at half of the fitted maximal effect.
SMILES,FLuc counter,SMN2 splice enh,ELG1 genotoxic,KinaseGlo FLuc,NPC1 prom act,Rab9 promoter act
COc1ccc(C(=O)CCc2nc3ccccc3s2)cc1,19µM*,13.2%,14.6%,-2.8%,15.0%,-0.1%
Cc1ccc(-c2ccc(/C=N/NC(=O)c3ccccc3O)o2)cc1,?,.,-8.1%,.,9.7%,13.4%
COc1cc(Cl)ccc1OCc1cc(C(=O)N2CCC(N(C)C)C2)no1 (stereo unspecified),-17.3%,.,4.0%,.,0.5%,-3.1%
COc1ccc(OCc2cc(C(=O)N3CCCC(OC)C3)no2)c2ccccc12 (stereo unspecified),26.9µM*,.,?,.,?,?
CCOc1cc(C2C(C#N)=C(N)Oc3n[nH]c(CC)c32)ccc1OCCN1CCOCC1 (stereo unspecified),0.2%,6.2%,1.5%,-1.1%,-0.4%,7.3%
O=C(CSc1nc2ccccc2[nH]1)Nc1ccc(F)c(F)c1,-6.0%,-24.8%,.,-1.4%,.,.
CC(=O)c1ccc(NC(=O)COC(=O)c2c[nH]c3ccccc23)cc1,-1.7%,.,3.1%,.,-3.3%,-1.3%
CCCCO,.,-1.2%,.,.,.,.
Clc1cccc(Nc2nc(-c3ccncc3)cs2)c1,-2.6%,.,-1.7%,-0.5%,-4.8%,-1.6%
COc1cccc(-n2cnc3sc(C)c(C)c3c2=O)c1,?,17.5%,4.2%,2.0%,8.9%,15.8%
COCC(=O)Nc1cc(C)cn(Cc2cccc(C(F)(F)F)c2)c1=O,-2.3%,.,1.7%,.,-2.3%,0.0%
CCOc1ccc2nc(N3CCN(C(=O)c4ccco4)CC3)sc2c1,21.3µM*,.,.,.,.,.
CCOCC(=O)Nc1ccc(Br)c(C)c1,?,6.2%,?,1.3%,16.3%,?
Cc1ncc(CO)c(/C=N/N=C/c2ccccc2O)c1O,2.39µM*,22.9%,?,-2.8%,0.6%,-3.2%
CCCNC(=S)N(Cc1cc2cc(C)ccc2n2nnnc12)CC(C)(C)CN(C)C,8.6%,.,-8.6%,.,-9.3%,5.9%
Fc1ccccc1-c1csc(-c2cccnc2)n1,15.1µM*,.,?,.,?,?
NC(=O)c1ccccc1OCC(=O)Nc1ccc2c(c1)OCCO2,8.49µM*,.,?,.,?,3.16µM*
Cc1nnc(N/N=C/c2cccc(C(F)(F)F)c2)n1N,-1.1%,.,-3.9%,.,-1.9%,-0.8%
CC(=O)c1ccc(Nc2nc(C)cc(C)n2)cc1,26.9µM*,.,?,.,?,?
COC(=O)c1ccc(S(=O)(=O)N2C3CCC2CC(NC(=O)NC2CCCCC2)C3)cc1 (stereo unspecified),0.1%,-20.2%,1.2%,-0.8%,-1.2%,4.1%
CC(C)(C)c1ccc(NC(=O)C(=O)C2C(=O)Nc3ccccc32)cc1 (stereo unspecified),12µM*,2.4%,0.2%,0.4%,14.7%,20.9%
Cc1ccc(-c2cc(C(=O)NC3CCCCC3)no2)cc1,?,.,17.5%,.,2.51µM*,3.55µM*
Cc1nnc(NC(=O)c2ccc3ccccc3n2)s1,23.9µM*,.,?,.,?,3.55µM*
C=CCn1c(SCC(=O)Nc2ccc(-c3nc4ccc(C)cc4s3)cc2)nnc1-c1ccncc1,?,7.08µM*,?,3.0%,?,?
CCOc1ccc2[nH]c3c(N4CCN(C(=O)c5ccco5)CC4)ncnc3c2c1,?,.,-9.4%,.,-0.8%,-3.7%
SMILES,FLuc counter,SMN2 splice enh,ELG1 genotoxic,KinaseGlo FLuc,NPC1 prom act,Rab9 promoter act
COCCn1c(=NC(=O)c2cc(-c3cccs3)nc3ccccc23)sc2cc(S(N)(=O)=O)ccc21,0.6%,-18.7%,-12.9%,-2.5%,-9.8%,-6.8%
CCOc1ccc(CCNC(=O)c2cc3sc(Cl)cc3n2C)cc1OCC,1.0%,-22.8%,-4.8%,-3.4%,-4.8%,0.0%
C/C(=N\NC(=O)COc1ccccc1-c1ccccc1)c1ccccn1,-5.7%,-58.3%,?,1.8%,-17.0%,-24.2%
Cc1ccc2cc(/C=N/NC(=O)c3ccc(F)cc3)c(Cl)nc2c1,-2.0%,-22.4%,?,1.9%,-3.1%,0.3%
CCC(=O)Nc1cc(C(=O)OCC(=O)c2ccccc2)ccc1C,12µM*,.,?,-2.0%,?,?
CCCS(=O)(=O)c1c(S(=O)(=O)CCC)c2cc(C(C)(C)C)ccn2c1C(=O)c1ccccc1,-16.2%,-13.8%,.,.,.,.
COc1ccc2nc(SCC(N)=O)[nH]c2c1,-6.3%,18.3%,0.5%,2.1%,0.5%,-3.9%
Clc1ccc(NCc2cccnc2)cc1,-6.4%,.,2.6%,.,-4.5%,8.2%
CC(=O)c1ccc(NC(=O)/C(Cl)=C/c2ccccc2)cc1,0.953µM*,?,8.2µM*,-8.2%,3.55µM*,3.98µM*
Clc1ccc(-n2ncc3c(NCCCn4ccnc4)ncnc32)cc1,10.7µM*,21.8%,8.2µM*,-0.3%,?,?
O=C(CCCC(=O)OCC(=O)c1ccc(Cl)cc1Cl)Nc1cc(C(F)(F)F)ccc1Cl,3.79µM*,-1.9%,0.1%,-6.6%,0.9%,-2.8%
CCOC(=O)c1c(C)c(C(=O)Nc2ccc(F)cc2)c(C)n1C,-5.5%,-9.3%,15.5%,2.6%,-0.8%,13.2%
C=CCc1c(C)nc2cc(-c3ccc(C)cc3)[nH]n2c1=O,3.01µM*,.,1.83µM*,.,1.58µM*,?
Cc1ccc(NCC(=O)N/N=C/c2cc3ccccc3nc2Cl)cc1,15.1µM*,-5.7%,5.0%,-7.4%,-2.3%,-4.4%
O=C(CSc1nc2c([nH]c3ccccc32)c(=O)n1-c1ccccc1)NCC1CCCO1 (stereo unspecified),-4.3%,.,-1.3%,.,2.2%,0.4%
COc1cccc(C(=O)Nc2nc3c(s2)CCCC3)c1,1.9µM*,.,.,.,.,.
O=C(Nc1ccccc1)c1ccc(CSc2ccccn2)cc1,2.13µM*,22.4µM*,?,11.2µM*,1.26µM*,1.58µM*
Cc1ccc(F)c(Cn2cnc3c(cnn3C(C)(C)C)c2=O)c1Cl,?,.,-2.5%,.,0.8%,-1.2%
Cc1ccc(C(=O)Nc2ccc3c(c2)OCO3)cc1S(=O)(=O)N1CCCC1,12µM*,24.4%,-5.0%,0.2%,?,?
O=C(Nc1ccc(F)cc1)N1CCCCCC1,-18.6%,.,17.5%,.,13.0%,8.2%
c1ccc(Nc2c(-c3c[nH]c4ccccc34)nc3ccccn23)cc1,?,15.8µM*,.,.,.,.
CCCCOc1ncnc2c1[nH]c1ccc(F)cc12,2.69µM*,-55.8%,-0.6%,-0.5%,-14.2%,-25.1%

# High-throughput results as filed in PubChem BioAssay.
